# Legend:
# Format in all cases: functional
# Plasmodium falciparum [1] = assay: GSK_TCMDC: Inhibition of Plasmodium falciparum 3D7 in whole red blood cells, using parasite LDH activity as an index of growth. Test compounds present at 2uM
# Plasmodium falciparum [2] = assay: GSK_TCMDC: Inhibition of Plasmodium falciparum Dd2 in whole red blood cells, using parasite LDH activity as an index of growth. Test compounds present at 2uM
# HepG2 = assay: GSK_TCMDC: Percent inhibition of human HepG2 cell line. Test compounds present at 10uM.
SMILES,Inhibition (Plasmodium falciparum [1]),Inhibition (Plasmodium falciparum [2]),Inhibition (HepG2)
Cc1cccc2nc(-c3ccc(-c4ccc(CN5CC(C)OC(C)C5)cc4)cc3)[nH]c12.O=C(O)C(F)(F)F (stereo unspecified),97%,96%,37%
O=C(Nc1ccc(Cl)cc1)N(CC1CC2CCC(C1)N2Cc1ccc(C(F)(F)F)cc1)c1ccc(N2CCOCC2)c(F)c1 (stereo unspecified),85%,36%,31%
Cl.NOCCCCOc1ccc(Cl)cc1,98%,0%,2%
CN(C)Cc1c(O)ccc2[nH]c(-c3ccc(OC(F)(F)F)cc3)nc12,100%,97%,24%
COc1ccccc1C(C)NCC(=O)Nc1cccc(C(=O)Nc2cccc(C(F)(F)F)c2)c1 (stereo unspecified),91%,39%,34%
CCN(CC)CCN(Cc1ccc(-c2ccc(Cl)cc2)cc1)C(=O)Cn1c(CCc2cccc(F)c2F)nc(=O)c2ccccc21.O=C(O)C(O)C(O)C(=O)O,100%,75%,45%
COC(=O)c1ccc(C(=O)NCCCCN2CCC(c3ccc4c(c3OC)CCCC4)CC2)cc1-c1ccc(C(F)(F)F)cc1,93%,19%,24%
Nc1c(Cl)cc(C(O)CNCCCCCOCCCc2ccc(O)c3ncccc23)cc1Cl.O=C(O)/C=C/C(=O)O (stereo unspecified),90%,12%,65%
O=C(NCCCCN1CCC(c2nc3ccccc3s2)CC1)c1cc2ccccc2[nH]1,86%,64%,43%
Cc1ccc(-c2ccc3c(c2)C=C(C(=O)NCC2CCN(CC4CCN(C(=O)/C=C/c5ccc(Cl)c(Cl)c5)CC4)CC2)CCC3)cc1,99%,70%,96%
CC(C)NCc1ccc(-c2cccc(-c3nc4cc(F)ccc4[nH]3)c2)cc1.O=C(O)C(F)(F)F,100%,96%,14%
O=C(O)C(F)(F)F.O=S(=O)(NCCN1CCCC1)c1ccc(-c2cccc(CNCCc3cccs3)c2)s1,99%,44%,39%
Cc1cc(=NN=Cc2ccccc2Cl)c2cc(F)ccc2[nH]1,100%,4%,5%
O=C(NCCCCCN1CCC(c2c[nH]c3ccccc23)CC1)Nc1ccc(Cl)cc1Cl,99%,15%,71%
Cl.O=c1cc(NCCCNCc2cc(Br)cs2)[nH]c2ccccc12,85%,5%,11%
O=C(NCCCN1CCOCC1)c1ccc(-c2cccc(NC(=O)c3ccc(Cl)c(Cl)c3)c2)cc1,100%,68%,3%
Cc1nc(C)c(-c2ccc(-c3ccc(F)cc3)cc2)c(O)c1Br,94%,52%,12%
Cc1cc(-c2ccc3c(c2)CC[C@@H](N[C@@H](C)c2ccccc2)C3)cnc1N.Cl,98%,7%,3%
Cc1cc(C)c(-c2n[nH]c3c2C(c2cccc(Cl)c2)N(Cc2ccco2)C3=O)c(O)c1 (stereo unspecified),96%,89%,0%
CCOC(=O)C(C(C)=O)C(c1ccccc1)C(C(C)=O)C(=O)OCC (stereo unspecified),95%,14%,6%
O=C(NCCCCCN1CCC(c2c[nH]c3ccccc23)CC1)Nc1cccc(C(F)(F)F)c1,97%,11%,51%

SMILES,Inhibition (Plasmodium falciparum [1]),Inhibition (Plasmodium falciparum [2]),Inhibition (HepG2)
Fc1ccc2[nH]c(-c3ccc(-c4cccc(CN5CCN(c6ccncc6)CC5)c4)cc3)nc2c1.O=C(O)C(F)(F)F,100%,100%,66%
Cc1ccc2c(Cc3cnc(N)nc3N)cc(C)c(N)c2n1.Cl,91%,92%,0%
O=C(COc1ccccc1Cl)N1CCc2cc3nccc(N4CCN5CCC[C@H]5C4)c3cc21,91%,99%,4%
CCCCCCc1c(C)nc2cc(OC)ccc2c1O,97%,97%,10%
Cc1nnc(NC(=O)c2cn(-c3ccccc3)nc2-c2ccccc2C)o1,93%,87%,37%
N[C@@H](Cc1ccc(O)cc1)C(=O)NC(c1ccccc1)c1c(O)ccc2ccccc12.O=C(O)C(F)(F)F (stereo partly specified),95%,95%,6%
COc1ccc(CN2CCC(C(=O)Nc3cccc(-c4cccc(Cl)c4)c3)CC2)cc1O,91%,0%,25%
COc1ccc(-c2ccc(CNC(=O)c3ccc(C#N)cc3)c(F)c2)cc1CN1CCCN(C)CC1.O=C(O)C(F)(F)F,90%,1%,6%
CC(C)C[C@@H](CNC[C@H](CC(C)C)NC(=O)OC(C)(C)C)NC(=O)OC(C)(C)C,88%,58%,4%
Fc1ccc2[nH]c(-c3ccc(-c4ccc(CNCCc5cccnc5)cc4)s3)nc2c1.O=C(O)C(F)(F)F,100%,99%,40%
COc1ccc(CCNCCCCCCNCCc2cccc([N+](=O)[O-])c2)cc1OC.Cl,93%,0%,13%
Cc1nc(-c2nc(NCCc3ccncc3)ncc2-c2ccsc2)sc1C,92%,87%,10%
CN(C)c1ccc(C2(c3ccccc3)N=C(N)N(CCCc3ccccc3)C2=O)cc1.O=C(O)C(F)(F)F (stereo unspecified),99%,97%,4%
Cc1cc(C(=O)NC2CCN(Cc3ccccc3)CC2)ccc1-c1nc2ccc(C(F)(F)F)cc2[nH]1,95%,2%,19%
CC(C)CCNCC(O)Cn1c2ccc(Cl)cc2c2cc(Cl)ccc21 (stereo unspecified),99%,99%,36%
Cc1c(Br)cc2nc(-c3ccc(C(=O)NC4CCN(Cc5ccccc5)CC4)cc3)[nH]c2c1C,100%,98%,4%
CC(NCC(O)Cn1c2ccccc2c2ccccc21)c1ccccc1.O=C(O)c1ccccc1 (stereo unspecified),96%,85%,37%
Oc1c(C=Nn2cnnc2)sc2ccccc12,93%,68%,0%
Cc1noc(-c2ccc(N3CCC(C(=O)N4CCN(C(C)C)CC4)CC3)cc2)n1.Cl,95%,0%,0%
CC(CN1CCN(C)CC1)C(=O)Nc1ccc(-c2cccc(-c3nc4ccccc4[nH]3)c2)cc1 (stereo unspecified),94%,81%,4%
Fc1ccccc1-c1cc(Nc2ccncc2)nc(-c2cccnc2)n1,100%,89%,91%

SMILES,Inhibition (Plasmodium falciparum [1]),Inhibition (Plasmodium falciparum [2]),Inhibition (HepG2)
COC(=O)c1cccc(CNCc2ccc(-c3ccc(-c4nc5cc(C(F)(F)F)ccc5[nH]4)cc3)cc2)c1.O=C(O)C(F)(F)F,100%,98%,22%
COc1ccccc1-n1ccnc1SCC(=O)Nc1cccc(C(F)(F)F)c1,95%,96%,1%
COc1cc(Nc2nccn3c(-c4ccsc4)cnc23)cc(OC)c1OC,93%,78%,26%
CC(C)(C)c1ccc(CN(C[C@@H](O)CNS(=O)(=O)c2cc(Cl)cc(Cl)c2)C(C)(C)C)cc1.Cl,98%,94%,74%
OCCOCn1cnc2cnc(N[C@H]3OC[C@H](O)[C@@H](O)[C@@H]3O)nc21,82%,0%,42%
COC(=O)c1cccc(CNCc2cccc(-c3csc(-c4nc5ccccc5[nH]4)c3)c2)c1.O=C(O)C(F)(F)F,100%,44%,0%
COc1ccc(S(=O)(=O)N2CCC3(CC2)OCC(=O)NC3c2ccc(Cl)c(Cl)c2)cc1 (stereo unspecified),91%,44%,0%
Br.CCCc1cc(C(C)=O)ccc1OCCCON1C(=N)N=C(N)NC1(C)C,96%,96%,61%
CCCCc1ccc2[nH]c(NC(=O)OC)nc2c1 [PARBENDAZOLE],98%,1%,26%
FC(F)(F)c1ccc2[nH]c(-c3cccc(-c4ccc(CNCC5CCCO5)cc4)c3)nc2c1.O=C(O)C(F)(F)F (stereo unspecified),99%,99%,29%
Nc1ccc(-c2nc3cc(Cc4ccc5[nH]c(-c6ccc(N)cc6)nc5c4)ccc3[nH]2)cc1,100%,96%,47%
COc1ccc(NC(=O)Nc2cccc(-c3cccc(-c4nc5cc(F)ccc5[nH]4)c3)c2)cc1,99%,39%,59%
COc1cc2c(Nc3ccc(NC(=O)c4ccccc4)cc3)ncnc2cc1OCCCN1CCOCC1,99%,93%,14%
COc1cc2nc(NCC3CCN(c4nc(N)c5cc(OC)c(OC)cc5n4)CC3)nc(N)c2cc1OC,92%,73%,12%
Cc1cccc2nc(-c3cccc(-c4ccc(NC(=O)CCc5c[nH]cn5)cc4)c3)[nH]c12,100%,92%,3%
O=C(NCCCCN1CCC(c2cccc3ccccc23)CC1)c1ccc(NC(=O)c2ccc(Cl)cc2)cc1,99%,39%,20%
COc1cc(NC(=O)/C=C/c2cc3ccccc3n2C)ccc1OCCN(C(C)C)C(C)C.Cl,99%,68%,16%
CCN(CC)CCCN(C(=O)c1cc2c(C)nn(-c3ccccc3)c2s1)c1nc(-c2ccc(OC)cc2)cs1.Cl,89%,32%,12%
CN(C)Cc1ccc(-c2ccc3ccnc(N)c3c2)cc1,100%,100%,20%
COc1ccc(NC(=O)/C=C/c2ccccc2Cl)cc1OCCN1CCC(O)(c2ccc(Cl)c(C(F)(F)F)c2)CC1.Cl,100%,9%,37%
